# Screening data as filed in PubChem.
# Rows were chosen to be rich in hits. Some 31% of all compounds tested hit in one or more screens of this group.
# CYP2C9 activ: CYP2C9 (human) activation; P11712; recombinant CYP2C9, luciferin-H conversion, luminescence; stronger effect = higher value; factor 1 = untreated enzyme, 0 = blocked; activation factor at 5 µM; actives 1.4% (n = 96,000);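 active means activation factor of 2 or more for CYP2C9 at a 5 µM dose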;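 further: 0 = sulfaphenazole-blocked wells and 1 = vehicle-only wells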
# CYP2C19 inh: inhibitors of human CYP2C19; P33261; CYP2C19 Supersomes, luciferin-H EGE luminescence, 30 min; inhibition, % at 5 µM; actives 21% (n = 96,000); AID 778;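 active means CYP2C19 inhibition above a set limit at 5 µM in the primary screen, cut at about 50% in these data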;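 further: plate controls were negative control wells for no effect and 2.5 mM tranylcypromine positive control for full effect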
# Target sequence (P33261 whole entry, looked up): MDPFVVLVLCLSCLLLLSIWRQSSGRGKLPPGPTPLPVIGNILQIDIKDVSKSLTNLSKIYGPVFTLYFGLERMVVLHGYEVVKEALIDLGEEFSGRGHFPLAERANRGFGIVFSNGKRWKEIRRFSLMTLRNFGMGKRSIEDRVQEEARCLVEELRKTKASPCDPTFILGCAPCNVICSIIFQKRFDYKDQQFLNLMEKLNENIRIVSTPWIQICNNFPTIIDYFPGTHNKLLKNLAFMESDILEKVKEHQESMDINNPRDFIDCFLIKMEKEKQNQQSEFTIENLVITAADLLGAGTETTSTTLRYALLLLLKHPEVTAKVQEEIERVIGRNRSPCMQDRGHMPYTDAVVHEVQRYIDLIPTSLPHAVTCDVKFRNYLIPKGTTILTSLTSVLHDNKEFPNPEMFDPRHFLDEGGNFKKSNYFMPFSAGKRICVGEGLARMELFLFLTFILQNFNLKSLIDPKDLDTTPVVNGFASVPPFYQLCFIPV
# CYP2C9 inh: human CYP2C9 inhibition; P11712; CYP2C9 Supersomes, luciferin-H conversion, luminescence; inhibition, % at 5 µM; actives 20% (n = 96,000); AID 777;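 active means blocking of liver enzyme CYP2C9 beyond about 50% at 5 µM, limit read from the data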
# CYP2C19 act: activators of human cytochrome P450 2C19 | recombinant CYP2C19, luciferin-H EGE luminescence; stronger effect = higher value; 0 = fully inhibited enzyme, 1 = untreated enzyme | activation factor at 5 µM | 96,000 tested, under 10 active | P33261;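 active means activation factor of at least 2 at 5 µM in the primary screen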;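 further: 0 = wells with 2.5 mM tranylcypromine and 1 = vehicle-only wells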
# The depositor's hits bear a star.
SMILES,CYP2C9 activ,CYP2C19 inh,CYP2C9 inh,CYP2C19 act
COc1cc(/C=N/NP(=S)(c2ccccc2)c2ccccc2)ccc1O,0.2,42.4,81.7*,0.6
COc1ccc(CCNCc2ccncc2)cc1OC,0.5,65.9*,52.1*,0.3
C/C(=N/OC(=O)N(C)C)c1ncc(C(F)(F)F)cc1N1CCOCC1,0.9,14.4,13.6,0.9
CN(C)CP(=O)(Nc1ccccc1)N(C)C (centres undefined),1.2,-5.5,-22.2,1.1
COc1ccc(C2SCC(=O)Nc3c2c(C)nn3C2CCOC(C)(C)C2)cc1 (centres undefined),0.9,8.2,10.3,0.9
CCN(CC)CCN=Cc1c(O)n(CCc2ccccc2)c(=O)[nH]c1=O,1,-12.2,4.1,1.1
CCN(CC)C1=NC(=[N+](CC)CC)c2ccccc21,0.7,-14.1,31.0,1.1
COC(=O)c1ccc(N2C(=O)CC(N3CCC(n4c(=O)[nH]c5ccccc54)CC3)C2=O)cc1 (centres undefined),0.8,59.8*,23.7,0.4
COc1ccc2[nH]c(C)c(CCN3CCC(=O)C(C)C3C)c2c1 (centres undefined),0.5,88.6*,50.7*,0.1
COc1ccccc1-n1c(O)c(C=NCCN2CCNCC2)c(=O)[nH]c1=O,0.4,34.7,58.5*,0.7
O=C(c1ccco1)c1cn(Cc2ccccc2)c2ccccc12,0.1,92.7*,92.8*,0.1
CN=C(SCc1cc2c(cc1Cl)OCO2)c1c(O)n(C)c(=O)n(C)c1=O,0.7,19.4,27.5,0.8
Cc1ccc2c(c1)CC1(CN2C)C(=O)NC(=O)N(c2ccc(C)c(C)c2)C1=O (centres undefined),0.1,52.6*,86.1*,0.5
COc1ccc(N2C(=O)CC(N3CC=C(c4ccccc4)CC3)C2=O)cc1 (centres undefined),0.6,-1.7,37.7,1
CC1=CC(C)C(COC(N)=O)(COC(N)=O)C(C)C1 (centres undefined),0.9,43.6,7.3,0.6
CN1CCc2nc3sc(C#N)c(N)c3c(-c3cccs3)c2C1,0.4,9.6,56.0*,0.9
CCCCn1c(O)c(C(CC)=NCCc2ccccc2)c(=O)[nH]c1=O,0.2,45.5,77.9*,0.5
CCCCn1c(O)c(C(C)=NCCCN(C)C)c(=O)[nH]c1=O,1.2,-11.5,-19.8,1.1
Cc1oc(-c2ccc(Cl)cc2)nc1CS(=O)CC(=O)N1CCC2(CC1)OCCO2 (centres undefined),0.8,1.1,17.1,1
CCC(=O)N1CC(=O)Nc2ccc(Cl)cc2C1c1ccc(F)cc1 (centres undefined),1,15.6,-1.6,0.8
CC(=O)Nc1ccc(OC(=O)N(C)C)cc1,1,1.2,-0.4,1
CCCCN1CCC(C#N)(Nc2ccccc2)CC1,0.8,70.9*,20.7,0.3
O=C(Cn1cc(C(=O)c2ccccc2F)c2ccccc21)NCc1ccco1,0.7,11.5,25.7,0.9
COCCNC(=O)c1c(NC(=O)c2ccco2)n(Cc2ccccc2)c2nc3ccccc3nc12,0.2,38.1,76.5*,0.6
CCCCCCN=C(C)c1c(O)n(CCCC)c(=O)[nH]c1=O,0.3,54.6*,65.5*,0.5
SMILES,CYP2C9 activ,CYP2C19 inh,CYP2C9 inh,CYP2C19 act
O=C1NC(=O)N(C2CCCCC2)C(=O)C1C1c2ccccc2C(=O)N1Cc1ccccc1 (centres undefined),0.5,8.1,47.1,0.9
CN(C)CCN=Cc1c(O)n(-c2cccc(C(F)(F)F)c2)c(=O)[nH]c1=O,1.2,-12.4,-21.4,1.1
CC1=NN(c2ccccc2)C(=O)C1/C=C1\C(=O)NC(=O)N(c2ccc(C)c(C)c2)C1=O (centres undefined),0.3,-14.8,67.7*,1.1
FC(F)(F)c1ccc2c(c1)N(CCCN1CCN(CCCl)CC1)c1ccccc1S2,1.1,50.4*,-6.3,0.5
O=C(O)c1c[nH]c2ccc(S(=O)(=O)N(CCCl)CCCl)cc12,1.2,-16.4,-17.7,1.2
CCC(=NCc1ccco1)c1c(O)[nH]c(=O)[nH]c1=O,0.6,10.2,40.7,0.9
C=CCOC(=O)COc1cc(C)cc2oc(=O)c3c(c12)CCC3,0.4,84.3*,57.6*,0.2
Cc1ccc(C(=O)C2(C)N(O)C(C)C(c3cccs3)=[N+]2[O-])cc1 (centres undefined),0.4,29.9,56.0*,0.7
CN(C)C1(c2nnnn2-c2ccc(Cl)cc2)CCCCC1,0.6,93.1*,42.8,0.1
CCC1(CCc2ccncc2)C(=O)NC(=O)NC1=O,0.6,3.9,42.1,1
CC(=O)OC1N=C(c2ccccc2)c2cc(C)ccc2NC1=O (centres undefined),0.9,1.6,8.6,1
Cc1cc(OCc2nn[nH]n2)c2c3c(c(=O)oc2c1)CCCC3,0.3,-16.8,72.2*,1.2
COc1cc(C2SCC(=O)Nc3c2c(C)nn3-c2ccccc2)cc(OC)c1OC (centres undefined),0.3,79.3*,69.1*,0.2
